PubChem BioAssay (NCATS)
Results filed as inconclusive are left out. The source made the active and inactive calls. Calls follow the shape of the dose curve; as a rule, active = well fitted cell-killing curve with a large enough effect; inconclusive = small, poorly fitted or top-dose-only effect; inactive = flat fitted curve, though single readings scatter.

Experiment: MultiTox-Fluor Cytotoxicity Assay - LYMP1-001 - Live Cells (AID 947);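 as to activity change, negative = cytotoxicity: 0% = DMSO only and full inhibition = tetraoctylammonium bromide control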
Details: LYMP1-001 lymphoblastoid cells, live-cell protease fluorescence viability; series mostly up to 92.2 µM; activity change, negative = cytotoxicity: at the top concentration
From the text: NIH Chemical Genomics Center [NCGC]
NIH Molecular Libraries Screening Centers Network [MLSCN]
National Institutes of Environmental Health Sciences [NIEHS]
National Toxicology Program [NTP]
We have developed a 1536-well cell-based assay for quantitative high throughput screening (qHTS) against a number of cell lines to determine in vitro cytotoxicity of small molecules. This particular assay uses a human lymphoblastoid cell line (LYMP1-001) purchased from Coriell Institute.
NCGC Assay Protocol Summary:
The MultiTox-Fluor Cytotoxicity Assay (Promega) is a homogeneous method to simultaneously measure the relative number of live and dead cells in culture by detecting changes in cell membrane integrity. There are two fluorogenic peptide substrates in the assay reagent. Viable cells are determined when the cell-permeant substrate (GF-AFC) enters the cell and is cleaved by protease from live cells resulting in liberated fluorophore. This live-cell protease activity restricted to viable cells is proportional to cell number. The dead cells are determined by using fluorogenic cell-impermeant peptide substrate (bis-AAF-R110) which cleaved by dead cell proteases leaking from damaged cell membrane.
Using the MultiTox-Fluor Cytotoxicity Assay, the relative number of live cells was measured in the lymphoblastoid cell line with complete culture medium following compound treatment for 16 hours. The assay was performed in opaque black Kalypsys 1536-well plates. In the screen, tetraoctylammonium bromide was used as positive control. Library compounds were measured for their ability to cause acute toxicity in the cell line, as reflected by a decrease in live cell protease activity, in a concentration-dependent manner. […] AC50 values were determined from concentration-response data modeled with the standard Hill equation.
qHTS protocol for MultiTox-Fluor Cytotoxicity assay
[Step] [Parameter] [Value] [Description]
1. Reagent; 5 uL; 2500 lymphoblastoid cells/well
2. Time; 5 hr; 37 C incubation
4. Controls; 23 nL; Tetraoctylammonium bromide 6.4pM to 92 uM
5. Time; 16 hr; 37 C incubation
6. Reagent; 5 uL; MuliTox-Fluor Assay reagent
7. Time; 60 min; Room Temperature
8. Detection; live-cell fluorescence (Ex/Em=405/510); EnVision plate reader
Keywords: cell viability, cytotoxicity, lymphoblastoid cell line, fluorescence, NTPHTS, NTPHTS_NCGC, NIEHS, EPA, DSSTox, MLSMR, MLSCN, NIH Roadmap, qHTS, NCGC
Potency is read from the fitted curve at half-maximal effect.

| SMILES | activity change, negative = cytotoxicity | Potency |
| --- | --- | --- |
| Brc1ccc(-c2ccccc2)cc1 | 10.1% (inactive) | – |
| Oc1c(Cl)cc(Cl)c(Cl)c1Cl | -11.7% (inactive) | – |
| O=C(Cl)c1ccc([N+](=O)[O-])cc1 | 17.1% (inactive) | – |
| C=CC1CO1 (stereo not given) | 3.8% (inactive) | – |
| Cc1ccccc1OCC1CO1 (stereo not given) | 9.03% (inactive) | – |
| C=Cc1cccc(C)c1 | -11.6% (inactive) | – |
| O=C(OCc1ccccc1)c1ccccc1O | 1.79% (inactive) | – |
| Nc1cc([N+](=O)[O-])ccc1O | -5.93% (inactive) | – |
| Cc1ccc2ccc3cccc4ccc1c2c34 | -4.31% (inactive) | – |
| CC(=O)OC1CC(C)OC(C)O1 (stereo not given) | 8.3% (inactive) | – |
| C/C(Cl)=C/CCl | 19.1% (inactive) | – |
| O=[N+]([O-])c1cccc(I)c1 | -1.41% (inactive) | – |
| Cc1c(N)cccc1Cl | -17.3% (inactive) | – |
| CCCCOC(=O)COc1ccc(Cl)cc1Cl | 1.8% (inactive) | – |
| CCCCC(CC)COP(=O)(OCC(CC)CCCC)OCC(CC)CCCC (stereo not given) | -16.4% (inactive) | – |
| Cc1cc(-c2ccc(N=Nc3cc(S(=O)(=O)O)c4ccccc4c3N)c(C)c2)ccc1N=Nc1cc(S(=O)(=O)O)c2ccccc2c1N | -30.4% (inactive) | – |
| Nc1ccc(-c2ccc(N)c(O)c2)cc1O | -20.3% (inactive) | – |
| O=C1OC(=O)c2ccccc21 | -24.7% (inactive) | – |
| Cc1ccc(S(N)(=O)=O)cc1 | 2.87% (inactive) | – |
| O=c1[nH]ncc2ccccc12 | -25.3% (inactive) | – |

| SMILES | activity change, negative = cytotoxicity | Potency |
| --- | --- | --- |
| c1ccc(SCCSc2ccccc2)cc1 | 9.59% (inactive) | – |
| CC(C)(C)C(=O)C1C(=O)c2ccccc2C1=O | -20.9% (inactive) | – |
| CC(=O)Nc1cccc(C)c1 | 15.8% (inactive) | – |
| Nc1ccc2c(c1)C(=O)c1ccccc1C2=O | -5.65% (inactive) | – |
| Nc1cc(C(=O)O)c(O)c(S(=O)(=O)O)c1 | -21.1% (inactive) | – |
| C=CC(=O)OCCCCCCOC(=O)C=C | – | 39.8 µM (active) |
| N=C1C=CC(=C(c2ccc(N)cc2)c2ccc(N)cc2)C=C1 | – | 15.8 µM (active) |
| Cc1ccc(O)c(N)c1 | 0.219% (inactive) | – |
| CCCCCCc1ccc(-c2ccc(C#N)cc2)cc1 | 17.1% (inactive) | – |
| CCCCCCCC/C=C\CCCCCCCC(=O)N(CCO)CCO | 8.41% (inactive) | – |
| C[C@@H]1CC2(OC(O)[C@]3(C)O[C@H]23)O[C@H]2C[C@@]3(C)[C@@H]4CC[C@H]5C(C)(C)C(O[C@@H]6OC[C@@H](O)[C@H](O)[C@H]6O)CC[C@@]56C[C@@]46CC[C@]3(C)[C@@H]12 (stereo not given in full) | -16.6% (inactive) | – |
| c1ccncc1 | 1.67% (inactive) | – |
| Oc1ccc(O)c2c(O)cccc12 | -21.4% (inactive) | – |
| CC(C)S | -3.09% (inactive) | – |
| Oc1cc(Cl)cc(Cl)c1Cl | 14.9% (inactive) | – |
| CC(C)COC(=O)COc1cc(Cl)c(Cl)cc1Cl | 7.82% (inactive) | – |
| CCCCCCCCOc1ccc(C(=O)O)cc1 | -0.712% (inactive) | – |
| CCOc1ccc2nc(N)sc2c1 | 12.2% (inactive) | – |
| Cc1cccnc1 | 2.58% (inactive) | – |
| Cc1ccc(C(=O)O)cc1[N+](=O)[O-] | 4.63% (inactive) | – |
